# Screen size: about 320,000 compounds; about 8,000 (2.5%) were called active. Cut-off read from the data, not from the text of the source: active = activation above about 47%; inactive = the rest. Shown is part of a subset that was picked to be rich in actives.
# Molecular target: Aryl hydrocarbon receptor (Homo sapiens) (UniProt P35869)
# Test: AHR activators, primary screen, cell-based, luminescence, luciferase reporter, human (AID 2796);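 note: 0% = vehicle wells and 100% = reference agonist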
# Details: AHR-responsive luciferase reporter cells, at 5 µM, stronger effect = higher value
# Chain of Aryl hydrocarbon receptor (Homo sapiens) (P35869 whole entry, looked up): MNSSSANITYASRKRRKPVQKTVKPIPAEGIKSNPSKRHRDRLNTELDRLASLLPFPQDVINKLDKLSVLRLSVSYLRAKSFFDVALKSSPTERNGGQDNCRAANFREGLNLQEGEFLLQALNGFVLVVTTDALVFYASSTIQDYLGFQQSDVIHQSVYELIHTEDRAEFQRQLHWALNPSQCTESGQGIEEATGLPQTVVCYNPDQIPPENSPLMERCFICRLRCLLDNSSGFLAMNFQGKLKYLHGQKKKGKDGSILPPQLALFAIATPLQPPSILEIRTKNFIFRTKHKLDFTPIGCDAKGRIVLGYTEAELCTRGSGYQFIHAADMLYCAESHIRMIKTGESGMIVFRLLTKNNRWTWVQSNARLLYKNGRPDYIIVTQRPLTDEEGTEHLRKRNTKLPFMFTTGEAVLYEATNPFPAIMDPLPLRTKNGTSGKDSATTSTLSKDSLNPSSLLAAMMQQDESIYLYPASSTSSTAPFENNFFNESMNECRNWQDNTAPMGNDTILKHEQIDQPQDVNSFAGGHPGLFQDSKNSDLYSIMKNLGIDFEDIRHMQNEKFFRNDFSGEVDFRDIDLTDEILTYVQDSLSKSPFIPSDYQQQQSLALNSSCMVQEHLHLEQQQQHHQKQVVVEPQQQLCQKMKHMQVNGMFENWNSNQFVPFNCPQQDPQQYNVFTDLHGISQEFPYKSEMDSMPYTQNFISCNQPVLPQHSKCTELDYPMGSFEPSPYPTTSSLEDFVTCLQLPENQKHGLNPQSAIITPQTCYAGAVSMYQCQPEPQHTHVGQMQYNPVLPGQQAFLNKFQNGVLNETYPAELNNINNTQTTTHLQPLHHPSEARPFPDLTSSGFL
row,Structure (SMILES),activation
1,CC(NC(=O)COC(=O)c1ccc(Cl)cc1O)c1ccc(F)cc1 (configuration not stated),3.35% (inactive)
2,O=S(=O)(NC1CC1)c1ccc2c3c(cccc13)CC2,1.23% (inactive)
3,COc1cccc(/C(C)=N/Nc2ncc(Cl)cc2Cl)c1,53.5% (active)
4,O=c1c2ccccc2c(-c2ccccc2)nn1-c1ccccn1,0.2% (inactive)
5,CCCn1c(=N)n(CC(=O)c2ccc(Cl)c(Cl)c2)c2ccccc21,66.2% (active)
6,COc1ccccc1NC(=O)CCCc1c[nH]c2ccccc12,6.67% (inactive)
7,C[C@H](NC(=O)C1CCN(S(=O)(=O)c2ccccc2)CC1)C(=O)NCc1ccccc1,1.44% (inactive)
8,Cc1c(C(=O)OCC(=O)N2CCCC2=O)oc2ccccc12,1.38% (inactive)
9,CC1Cc2ccccc2N1CC(=O)Nc1ccc2c(c1)OC(F)(F)O2 (configuration not stated),61.4% (active)
10,Cc1nn(Cc2ccccc2Cl)c(C)c1NC(=O)Cn1nc([N+](=O)[O-])c(Cl)c1C,0.37% (inactive)
11,Cc1ccc(C)c(NC(=O)C(OC(=O)c2ccc(C)s2)c2ccccc2)c1 (configuration not stated),29.4% (inactive)
12,CNc1nc(Nc2ccc(C)c(Cl)c2)nc(N)c1[N+](=O)[O-],38.2% (inactive)
13,CC(C)NC(=O)COCc1cc(-c2ccc3c(c2)OCO3)on1,14.2% (inactive)
14,CC1CC(C)CN(C(=O)C2CC(=O)N(c3ccc(F)cc3)C2)C1 (configuration not stated),-4.43% (inactive)
15,C#CCNc1ccc(C(=O)OCC)cc1,-1.69% (inactive)
16,O=C(Nc1cccc(F)c1)c1cc(-c2ccco2)nc2ccccc12,33.2% (inactive)
17,Cc1ccc(Nc2nc(-c3ccc(O)cc3O)cs2)nc1,16.5% (inactive)
18,c1csc(CN2CCN(Cc3cccs3)C2c2cccs2)c1,-2.12% (inactive)
19,CN(C(=O)COC(=O)Cn1cnc2c1c(=O)n(C)c(=O)n2C)C1(C#N)CCCCC1,-0.97% (inactive)
20,O=C(Nc1nnc(-c2ccccc2)o1)c1cc(-c2cccs2)nc2ccccc12,5.25% (inactive)
21,CN(C)C1=NC[C@H](Cc2ccccc2)N1CCc1ccc(F)cc1,5.16% (inactive)
22,CC(=O)Oc1ccccc1C(=O)Nc1ncc([N+](=O)[O-])s1,6.57% (inactive)
23,Cc1cc(=O)oc2cc(NC(=O)C(C)Oc3ccccc3)ccc12 (configuration not stated),2.24% (inactive)
24,O=C(CC1C(=O)NCCN1Cc1ccc(-c2ccccc2)cc1)NCc1ccncc1 (configuration not stated),0.69% (inactive)
25,O=C(NCC#CCSc1nnc(-c2cccc3ccccc23)o1)c1cccs1,-2.43% (inactive)

row,Structure (SMILES),activation
1,Cc1noc(C)c1CSCC(=O)Nc1ccc(Br)cc1Cl,-1.92% (inactive)
2,Cc1ccc(-c2csc(-c3c[nH]c4ccccc34)n2)cc1,74.3% (active)
3,CC(=O)c1ccc(NC(=O)Nc2ccc([N+](=O)[O-])cc2C)cc1,-4.23% (inactive)
4,CN1CCN(C(CNS(=O)(=O)c2cccs2)c2cccnc2)CC1 (configuration not stated),0.06% (inactive)
5,COc1cc(C(=O)Nc2nccs2)cc(OC)c1OC,51.3% (active)
6,CC(C)Cn1c(CCC(=O)O)ccc1-c1cccs1,-1.84% (inactive)
7,O=C(CN1C(=O)NC2(CCCC2)C1=O)Nc1cc(C(F)(F)F)ccc1N1CCOCC1,-0.32% (inactive)
8,CC(C)[C@H](NC(=O)N1CC(=O)Nc2ccccc21)C(=O)N[C@@H](Cc1c[nH]c2ccccc12)C(=O)O,10.6% (inactive)
9,COc1cccc(OC)c1C(=O)Nc1ccc(N2CCCCC2)cc1,79.6% (active)
10,O=C(COC(=O)c1cccc(Cl)c1)NC1CCCCCCC1,0.68% (inactive)
11,COC(=O)c1ccc(NC(=O)c2cc(Cl)ccc2OC)cc1,2.68% (inactive)
12,CCCCOc1ccc(Cl)cc1CSc1nncn1N,1.19% (inactive)
13,Clc1ccc(Nc2ccc3ccccc3n2)cc1,73.6% (active)
14,C/C(=N\Nc1nc(Nc2ccccc2)nc(N2CCOCC2)n1)c1cccs1,56.8% (active)
15,CCOC(=O)C1CCN(c2ncnc3c2oc2ccc(Br)cc23)CC1,66.9% (active)
16,COc1ccc2ccn(C)c2c1,5.22% (inactive)
17,c1ccc(NCc2cccc3ccccc23)nc1,67.9% (active)
18,CCOC(=O)c1cccc(NC(=O)c2ccc(F)cc2F)c1,5.88% (inactive)
19,COCCNC(=O)CSc1nc2c(n1-c1ccccc1)CCCC2,-0.48% (inactive)
20,COc1cc(OC)c(C(=O)Nc2ccc(N(C)C)cc2)cc1OC,-7.49% (inactive)
21,c1ccc2c(C[n+]3csc4ccccc43)cccc2c1,12.7% (inactive)
22,c1ccc(Nc2nc(-c3ccncc3)cs2)nc1,79% (active)
23,Fc1ccc(/C=N/Nc2nc(-c3cccnc3)nc3ccccc23)cc1,69.7% (active)
24,COc1ccccc1-c1nnc(-c2ccc(F)cc2)o1,33.5% (inactive)
25,CCN1/C(=C\c2ccc3ccccc3[n+]2CC)Sc2cc(C)ccc21,-7.56% (inactive)

row,Structure (SMILES),activation
1,CCc1nc(Nc2ccc(NC(C)=O)cc2)c2oc3ccccc3c2n1,5.36% (inactive)
2,O=C(O)CCCn1cc(NC(=O)COc2cccc(Cl)c2)cn1,-1.62% (inactive)
3,C=CCNC(=O)c1ccc2c3n(nc2c1)-c1ccc(C)cc1CO3,-9.75% (inactive)
4,Nc1c(C(=O)NCc2ccccc2)sc2nc3c(cc12)C(=O)CCC3,2.82% (inactive)
5,COc1ccc(CCNC(=O)CN2C(=O)CCSc3ccccc32)c(OC)c1,-0.88% (inactive)
6,Cc1ccc(C(=O)NC(=S)NCc2cccnc2)cc1,70.4% (active)
7,O=C(CCc1c[nH]c2ccccc12)NCCOc1ccccc1,2.6% (inactive)
8,Cc1cc(/C=C(/C#N)C(=O)Nc2ccc(Cl)cc2)c(C)n1-c1cccnc1,76% (active)
9,O=C(Nc1cccc2cccnc12)c1cccc(N2C(=O)CCC2=O)c1,-2.04% (inactive)
10,O=C(Nc1ccc(N2C(=O)c3cccc4cccc(c34)C2=O)cc1)c1ccc(N2CCCCC2)c([N+](=O)[O-])c1,-0.89% (inactive)
11,Cc1cccc(NC(=O)c2ccc3nsnc3c2)c1C,10.3% (inactive)
12,O=C(Nc1cc(S(=O)(=O)N2CCCCC2)ccc1Cl)C1COc2ccccc2O1 (configuration not stated),0.26% (inactive)
13,COc1ccccc1/C=N/Nc1nc(C)c(C(C)=O)s1,33.6% (inactive)
14,NC(=O)C1=C[C@H](c2csc3ccccc23)C[C@H](OCc2ccc(CO)cc2)O1,0.39% (inactive)
15,Cc1cc2oc3ccc(NCCC4CCCN4C)cc3c(=O)c2cc1C (configuration not stated),2.97% (inactive)
16,Cn1c(=NC(=O)c2cnccn2)sc2ccccc21,13.9% (inactive)
17,O=C(O)CCC(=O)NCc1ccc2[nH]c3c(c2c1)CCCC3,1.38% (inactive)
18,NNc1nc2c(Cl)cccc2s1,115% (active)
19,O=[N+]([O-])c1cccc(/C([O-])=C(/C(=S)Nc2ccccc2F)[n+]2ccccc2)c1,49.5% (active)
20,CCOC(=O)CSc1nc2ccc(C)cc2[nH]1,1.6% (inactive)
21,CCNC(=O)NC(=O)C(C)OC(=O)C1CCN(S(=O)(=O)c2ccccc2F)CC1 (configuration not stated),-0.8% (inactive)
22,Cc1noc(C)c1NC(=O)Nc1ccc2c(c1)C(=O)N([C@H](C)CO)C[C@H](C)[C@@H](CN(C)C(=O)Nc1ccc(C(F)(F)F)cc1)O2,3.05% (inactive)
23,CCOC(=O)c1cc(NC(=O)c2ccc(Cl)cc2)c(=O)oc1-c1ccccc1,-1.16% (inactive)
24,O=C(Nc1ccc(Br)cc1F)C1CC(=O)N(C2CCCCC2)C1 (configuration not stated),0.73% (inactive)
25,CC(C)(C)Nc1c(N)c(=O)oc2ccccc12,-0.9% (inactive)

row,Structure (SMILES),activation
1,Cc1cc2c(=O)n(C)c(SCC(=O)c3cc4ccccc4o3)nc2s1,15.9% (inactive)
2,O=C(CSc1nc(O)c(Cc2ccccc2)c(=O)[nH]1)Nc1nc2c(s1)CCCC2,1.1% (inactive)
3,O=C(NNC(=O)c1cccnc1)Nc1ccccc1,-0.59% (inactive)
4,COc1cccc(OC)c1C(=O)Nc1ccc2c(c1)n(C)c(=O)n2C,1.94% (inactive)
5,CN1CCc2ccccc2C1Cc1ccccc1NC(=O)c1sc2ccccc2c1Cl (configuration not stated),11.4% (inactive)
6,CC(C)(C)OC(=O)C[C@@H]1C/C=C\C[C@@H](CC(=O)NCCO)C(=O)N[C@H](Cc2c[nH]c3ccccc23)COC1=O,0.32% (inactive)
7,COCCN(CCOC)S(=O)(=O)NC[C@H]1O[C@@H](n2cnc3c(N)ncnc32)[C@H](O)[C@@H]1O,0.98% (inactive)
8,COc1ccc(OC)c(NC(=O)CC(Cc2ccccc2OC)C(=O)O)c1 (configuration not stated),-3.53% (inactive)
9,CCCn1cc(S(=O)(=O)c2ccc(C)cc2)c(=O)c2cc(OCC)ccc21,-2.12% (inactive)
10,CCOC(=O)C1(S(=O)(=O)c2ccc(Cl)cc2)CCN(Cc2ccccc2)CC1,0.91% (inactive)
11,O=c1cc(Cn2nnc(-c3ccc(Cl)cc3)n2)nc2sccn12,3.29% (inactive)
12,Cc1cc(C)n(CC(O)COc2ccc(C(C)(C)C)cc2)n1 (configuration not stated),1.06% (inactive)
13,O=C(NCCc1ccc(Cl)cc1Cl)c1cc([N+](=O)[O-])c[nH]c1=O,6.38% (inactive)
14,CCC1CCc2c(sc(NC(C)=O)c2C#N)C1 (configuration not stated),1.29% (inactive)
15,COc1ccc(S(=O)(=O)N2CCC(C(=O)N3CCCC3)CC2)cc1C,-0.5% (inactive)
16,COc1ccc2ccccc2c1CNCc1ccccn1,18.4% (inactive)
17,Cc1ccc(NC(=O)CSc2nn3c(=O)c(C)nnc3s2)cc1Cl,72.8% (active)
18,CC(=O)c1ccc(NC(=O)CCNS(=O)(=O)c2cc(Br)cnc2N)cc1,2.25% (inactive)
19,COc1ccc(Nc2cc(Sc3ccc(OC)cc3)ncn2)cc1,54% (active)
20,O=[N+]([O-])c1ccc(F)cc1Oc1nc(-c2cccnc2)nc2ccccc12,62.5% (active)
21,O=C(Cc1ccccc1)NNC(=O)C1CCN(c2ncccn2)CC1,0.76% (inactive)
22,COc1cccc(-c2ccc3c(c2)S(=O)(=O)c2cccc(C(=O)O)c2C3=O)c1OC,-3.31% (inactive)
